An excerpt weighted towards active compounds, which were near 6.1% of everything screened.
DRD3 agonist: activates the human D3 dopamine receptor; AID 652048; max activation, %; D3R DiscoveRx beta-arrestin cells, luminescence, 90 min; hit rate 0.58% among 410,000; P35462; in the data active = max activation above about 30%; also: 0% is about no effect
Target sequence (P35462 whole entry, looked up): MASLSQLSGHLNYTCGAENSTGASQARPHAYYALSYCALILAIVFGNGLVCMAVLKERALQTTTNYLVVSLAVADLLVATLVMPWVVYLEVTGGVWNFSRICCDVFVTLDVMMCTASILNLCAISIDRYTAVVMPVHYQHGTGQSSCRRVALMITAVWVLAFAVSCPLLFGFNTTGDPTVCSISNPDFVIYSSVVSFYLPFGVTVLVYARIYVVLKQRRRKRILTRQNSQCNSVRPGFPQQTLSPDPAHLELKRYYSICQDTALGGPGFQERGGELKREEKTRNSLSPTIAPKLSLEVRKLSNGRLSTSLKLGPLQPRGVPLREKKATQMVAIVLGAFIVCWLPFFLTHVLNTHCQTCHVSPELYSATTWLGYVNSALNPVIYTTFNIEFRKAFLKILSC
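Agonist mode: compounds and dopamine controls were applied to plated cells for 90 min at 37 degrees C after an overnight attachment at 1500 cells/well. Luminescent read-out followed 30 - 60 minutes at room temperature with DiscoveRx detection reagent.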
D1 antag: antagonists of human D1 dopamine receptor. P21728. HEK293 TREx D1 cells, calcium flux, dopamine EC80; active compounds read low. activity change, negative = inhibition, % at 10 µM. hit rate 3.2% among 360,000. AID 504652; in the data active = activity change below about -30%; also: % is scaled to controls: 0 for no effect and ±100 for the full control effect
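Antagonism measured as reduced calcium response to an EC80 dopamine addition following 180 s compound pre-read; cells were inducible HEK293 Trex D1 plated overnight at 30 C, read kinetically at 1 cycle/sec.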
D1 PAM: enhances dopamine response at the human D1 receptor; P21728; HEK293 TREx D1 cells, calcium flux, dopamine EC20 potentiation; potentiation, % at 10 µM; hit rate 0.036% among 360,000; AID 504651; in the data active = potentiation above about 30%; also: 0% is about no effect
D3 antag: blocks the human D3 dopamine receptor | hit rate 2.5% among 360,000 | D3R cells, DiscoveRx beta-arrestin luminescence, antagonist mode; active compounds read low | max response, negative = inhibition, % | AID 652054 | P35462; in the data active = max response below about -50%; inconclusive = no clear call, values can overlap the other calls; also: % is scaled to controls: 0 for no effect and ±100 for the full control effect
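Cells plated overnight at 1500 cells/well, then exposed to library compounds with dopamine controls for 90 minutes at 37 degrees C. DiscoveRx reagent added for 30–60 minutes at room temperature; luminescence read, quantitative HTS format.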
D1 ag: agonists of human D1 dopamine receptor; P21728; activation, % at 2 µM; HEK293 T-REx D1 cells, calcium flux, agonist mode; AID 504660; hit rate 1% among 360,000; in the data active = activation above about 30%; also: 0% is about no effect
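Tetracycline-induced HEK293 TREx D1 cells, force-coupled to calcium signalling, were dye-loaded with a no-wash calcium kit. Compound was pin-added after a 10 s baseline. Fluorescence was read kinetically at 1 cycle/s for 180 s, with calcium rises flagged as agonism.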
An asterisk follows results filed as active; ? = inconclusive; nt = no result given.

SMILES	DRD3 agonist	D1 antag	D1 PAM	D3 antag	D1 ag
COCCn1c(SCC(=O)Nc2cccc(C)c2C)nc2c(oc3ccccc32)c1=O	-1.2	-5.8	-5.5	nt	1.9
O=c1cc(CSc2ccccc2)[nH]c(=S)[nH]1	-8.9	-0.9	-2.1	-95.2*	1.1
COc1ccc(-c2nc3ccccc3o2)cc1NC(=O)C(C)(C)Oc1ccc(Br)cc1	-3.5	25.6	7.7	nt	2.3
CCN(C(=O)c1cnc(N2CCOCC2)c2ccccc12)c1cc(C)ccc1C	-0.1	-42.6*	-1.6	nt	2.0
Cc1cccc(-c2nc(C)c(CCNC(=O)C(=O)Nc3ccc(C)c(C)c3)s2)c1	9.5	6.5	-3.9	nt	3.5
COc1ccc(NC(=O)c2c(N)c(C(=O)c3ccc(C)cc3)n3ccccc23)cc1OC	-16.1	-13.3	-1.6	nt	0.7
O=C(COc1cccc(Cl)c1)N1CCC(c2nc3ccccc3s2)CC1	4.0	-16.1	1.6	nt	4.7
Cc1cn([C@@H](CCCCNC(=O)OC(C)(C)C)C(=O)NCCCCCCCCCCC(=O)N2CCN(C(=O)OC(C)(C)C)CC2)nn1	66.4*	-17.1	-8.1	89.0	7.0
CCOC(=O)N1CCN(C(=O)c2nc3ccccc3s2)CC1	-3.6	-33.8*	4.3	49.2	3.5
Cn1/c(=N/N=C/c2ccc([N+](=O)[O-])cc2)sc2ccccc21	nt	3.2	3.2	nt	30.4*
NC(=O)COc1cccc2cccnc12	11.5	-78.9*	-9.8	-14.6	0.1
C[N+]1(C)CCN(CC(O)(c2ccccc2)C2CCCCC2)CC1 (stereo unspecified)	-29.2	nt	nt	nt	nt
COC(=O)c1cc(-c2ccccc2)c2c(=O)n(C)c(=O)n(C)c2n1	nt	-3.1	-1.6	nt	1.4
CO[C@H]1C[C@H](O[C@H]2[C@H](C)[C@@H](O[C@@H]3O[C@H](C)C[C@H](N(C)C)[C@H]3O)[C@@H](C)C[C@]3(CO3)C(=O)[C@H](C)[C@@H](O)[C@@H](C)[C@@H](C)OC(=O)[C@@H]2C)O[C@@H](C)[C@@H]1O	6.9	nt	nt	nt	nt
CC(C)=C[C@@H]1C[C@H](C)[C@H]2CC[C@H](C)c3c(O)c(O)c(C)c1c32	-22.5	nt	0.8	0.0	0.3
CC(=O)Nc1ccc(NC(=O)c2oc3ccc4c(c3c2C)C(=O)CC(C)(C)O4)cc1	-9.1	2.0	-4.8	nt	0.7
CC1=C(C(=O)NCc2cccc(Cl)c2)C2(CCCCCC2)OC1=O	-16.2	-31.1*	-1.8	nt	1.4
CC(Sc1ccccc1)C(=O)NCC(c1ccco1)N1CCCCC1 (stereo unspecified)	-12.8	-2.3	0.1	-2.9	2.4
CCCn1cc(CN2CCCC(C(=O)c3ccc4c(c3)OCO4)C2)c(C)n1 (stereo unspecified)	-21.1	14.4	-6.0	-53.5*	6.0
CC(OC(=O)c1cccc(S(=O)(=O)Nc2cccc(C(F)(F)F)c2)c1)C(=O)Nc1ccc2c(c1)OCCO2 (stereo unspecified)	4.2	-36.1*	-8.7	-10.4	4.0
O=C(Nc1nc2ccc(F)cc2s1)c1ccc([N+](=O)[O-])o1	-8.5	nt	nt	-57.3*	nt
CCOC(=O)c1ccccc1NC(=O)NCc1c(-n2cccc2)sc2c1CCCC2	-2.1	-16.7	-3.3	nt	-1.7
COc1cc(/C=C2/C(=N)N3N=C(C(C)C)SC3=NC2=O)ccc1OS(=O)(=O)c1ccccc1	-2.6	-30.7*	-2.0	0.5	1.4
Cc1ccc(C(=O)NCC(c2cccnc2)N2CCc3ccccc3C2)cc1C (stereo unspecified)	3.4	-31.2*	-3.4	nt	3.3
COc1cc(Cl)c(C)cc1NC(=O)CCCN1C(=O)C(c2ccccc2)Oc2cccnc21 (stereo unspecified)	-3.6	-13.0	-7.3	nt	4.7
SMILES	DRD3 agonist	D1 antag	D1 PAM	D3 antag	D1 ag
O=[N+]([O-])c1ccc(NC(=S)NCCc2ccccc2)cc1	-0.6	-37.1*	-7.7	-10.3	15.6
CCOc1ccc(-n2c(C)nc3cc(C(=O)NC4CCCC4)ccc32)cc1	-5.8	-0.1	-3.9	nt	0.5
CCCOc1ccc(C2C(=O)N(C3CCCCCC3)CC(=O)N2CCC)cc1OC (stereo unspecified)	-7.3	-7.8	-0.8	nt	-3.5
CC1=CC(=O)C=C(C)C1=NOC(=O)c1cccc([N+](=O)[O-])c1	8.0	6.0	0.9	-82.5*	1.4
O=Cc1c(Sc2ccccc2)nc2ccccn2c1=O	5.6	-4.3	-4.6	9.5	0.5
CC(C)c1nc2ccc(C(=O)NCCCN3CCN(c4cccc(Cl)c4)CC3)cc2o1	16.3	-45.1*	-5.0	nt	7.0
CC1(c2nnc(-c3ccccc3)o2)CC(c2ccc(Cl)cc2)=NO1 (stereo unspecified)	43.4*	-14.8	-5.7	46.2	2.3
CC(=O)Nc1nnc(CSCc2ccc(F)cc2)s1	3.5	-4.0	3.4	-51.0*	3.9
CC(C)CN(CC(C)C)S(=O)(=O)c1ccc(C(=O)Nc2sc3c(c2C(N)=O)CCN(C(C)C)C3)cc1	-8.8	28.5	-1.9	nt	53.9*
COc1ccccc1NC(=O)C1=C(C)Nc2nc(SCc3cc(C)ccc3C)nn2C1c1ccccc1 (stereo unspecified)	-2.2	26.5	-0.1	nt	2.1
Cc1ccc(-c2c3c(=O)n(C)c(=O)n(C)c3c3c(C)nc4ccccc4n23)cc1	-14.1	-3.7	-3.4	nt	0.4
COc1ccc(NC(=O)CSc2nncs2)cc1S(N)(=O)=O	8.9	-31.7*	-2.1	18.7	3.5
O=C(N/N=C/c1c(O)n(-c2ccc(Cl)cn2)c(=O)c2ccccc12)C1CC1	13.4	4.4	1.6	16.7	1.3
N=C(N)SCc1ccc(Cl)c2ccccc12	1.1	nt	nt	0.3	nt
Cc1ccc(NC(=O)COC(=O)Cc2ccsc2)c(C)c1	8.6	-33.9*	-2.5	3.1	0.0
CNc1nc(Nc2ccc(C(C)=O)cc2)nc(OC(C(F)(F)F)C(F)(F)F)n1	2.6	-30.8*	-6.7	4.6	11.3
COc1ccc(-c2nc(NC(=O)c3cc(C(C)(C)C)nn3C)sc2C)cc1	39.7*	9.3	-3.0	11.4	2.7
COc1ccc2nc(C)cc(Nc3ccc(C)cc3)c2c1	-5.5	-13.5	-6.5	12.7	3.2
CC(C)OC(=O)CSc1ncnc2c1cnn2Cc1ccccc1	0.6	-11.3	-9.4	18.6	4.4
CN1CCN(CC(O)COc2ccccc2)CC1 (stereo unspecified)	-0.1	-3.7	2.5	6.2	5.6
Cc1coc2cc3oc(=O)c(CCC(=O)NCc4ccc(Cl)cc4)c(C)c3cc12	-23.9	-13.8	-1.2	nt	4.4
COc1ccc(/C=C2\CCCC3C2=NN(C(=O)c2scnc2C)C3c2ccc(OC)c(OC)c2)cc1OC (stereo unspecified)	71.6*	10.3	-0.3	4.5	1.6
COc1cc2c(cc1OC)C(COc1ccc3c(C)cc(=O)oc3c1)N(C(=O)c1ccccc1F)CC2 (stereo unspecified)	-9.4	-9.7	0.2	nt	4.0
CCOC(=O)c1ccc(N2C(=O)c3[nH]nc(-c4ccc(OC)cc4)c3C2c2ccc(C)cc2)cc1 (stereo unspecified)	0.6	9.3	3.2	nt	3.6
Cc1nc(C(=O)NCC(=O)c2ccccc2)c(C(F)(F)F)o1	-12.4	-13.2	-3.2	-58.8*	2.2
CCOc1ccc(CNC(=O)c2cc3c(=O)n(Cc4cccs4)ccc3nc2C)cc1	-7.2	8.6	4.2	nt	-0.2

Screening results deposited in PubChem BioAssay by National Center for Advancing Translational Sciences (NCATS).
